# The campaign covered roughly 420,000 compounds. About 50,000 (12%) were called active. Roughly 26% stayed inconclusive and do not appear here. The sample holds actives, similar compounds and a random draw of the others, so the mix is not that of the screen. A number with no mark means an inactive call. Calls come from the whole dose curve; as a rule, active = well fitted inhibition curve with a large enough effect; inconclusive = small, poorly fitted or top-dose-only effect; inactive = flat fitted curve, though single readings scatter.
# Assay: qHTS for Inhibitors of human tyrosyl-DNA phosphodiesterase 1 (TDP1): qHTS in cells in presence of CPT; note: nearly all actives have a fitted effect of over 55% in size
# Conditions: chicken DT40 Tdp1-/-;hTDP1 cells + 20 nM CPT, ATP luminescence, 48 h; series mostly up to 46.2 µM; activity change, negative = growth inhibition: at the top concentration
# In short: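 Chicken DT40 Tdp1-/- cells stably complemented with human TDP1 were seeded at 400 cells/well in medium containing 20 nM camptothecin, exposed to pin-transferred compounds, and grown at 37 °C for at least 48 hr. Viability was read as ATP luminescence.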
# % is set by controls: 0 for no effect and ±100 for the full control effect; potency is the fitted concentration of half-maximal effect.
SMILES,"activity change, negative = growth inhibition",Potency
CCc1ccc(CNC(=O)c2cc3cc4ccc(OC)cc4nc3o2)cc1,1.41%,–
COc1ccc(/C=C2\NC(=O)[C@@H]3Cc4ccccc4CN3C2=O)cc1,-14.1% [at 9.04 µM],–
O=C(CSc1ncc(CO)n1Cc1ccc(F)cc1)NCc1ccco1,-8.88%,–
CCCCC(NC(=O)c1cccc(Br)c1)C(=O)O (stereo not drawn),2.45%,–
N/C(=N\OC(=O)/C=C/c1ccccc1)c1ccc(Br)cc1,9.3%,–
O=C(O)C(F)(F)C(NCc1ccccc1)c1ccccc1 (stereo not drawn),-10.3%,–
CCOC(=O)c1sc(-c2cccc([N+](=O)[O-])c2)cc1N,0.456%,–
COc1ccc(S(=O)(=O)NC(C)C)cc1C(=O)NC1CCCCC1,7.46%,–
O=C(O)CSCC(=O)Nc1cccc(C(F)(F)F)c1,2.36%,–
COc1ccc(N2CCN(CCCNC(=O)C3CCN(S(=O)(=O)N4CCOCC4)CC3)CC2)cc1,-5.76%,–
Cc1cc(C)cc(NC(=O)N(C)Cc2ccccc2)c1,-0.4%,–
O=C(C1=C[C@H](c2ccc(C(F)(F)F)cc2)C[C@H](OCc2ccc(CO)cc2)O1)N1CCN(Cc2ccccc2)CC1,–,23.1 µM (active)
O=c1n(Cc2cccc(C(F)(F)F)c2)c2ccccc2c2nc(-c3ccccc3)nn12,–,23.1 µM (active)
CCN(CC)S(=O)(=O)c1ccc2c(c1)c(=O)c(C(=O)N1CCN(c3cccc(Cl)c3)CC1)cn2C,-62.1%,–
Cc1ccc(S(=O)(=O)/N=C(\N)c2ccc(F)cc2)cc1,7.94%,–
CC(C)C1C2=C(CC(C)(C)CC2=O)ON1c1ccccc1 (stereo not drawn),–,25.9 µM (active)
COC(=O)COc1cccc2c(=O)n(CC(=O)NCCc3ccc(OC)c(OC)c3)ccc12,1.3%,–
COCCN1C(=O)C(=O)/C(=C(/O)c2ccc(S(=O)(=O)N3CCCCC3)cc2)C1c1ccc(OC)c(OC)c1 (stereo not drawn),5.68%,–
O=C(c1cnccn1)N1CCN(S(=O)(=O)c2cccc(Cl)c2)CC1,-5.64%,–
CCOc1ccc(OCC)c(NS(=O)(=O)c2ccc3[nH]c(=O)ccc3c2)c1,-20.2%,–
NNc1nc2c(Cl)cccc2s1,-14%,–
Cc1ccc2[nH]c3c(=O)n(CC(=O)NC(C)C)ncc3c2c1,-21.8%,–
CCn1c2ccccc2c2nnc(SCC(=O)O)nc21,-1.75%,–
COC(=O)[C@@H]1C[C@@]2(O)[C@@H](O)[C@@H](O)[C@@H](O)C[C@H]2N1Cc1ccc(C)s1,-25%,–
CC(=O)c1ccc(S(=O)(=O)N2CCC3(CC2)OCCO3)cc1,-1.56%,–

SMILES,"activity change, negative = growth inhibition",Potency
CC(=O)N1CCN(C(=O)C2(NC(=O)Nc3ccc(C)cc3)CCCCC2)CC1,14.9%,–
COc1ccc(C/C(C)=N/NC(=O)c2cc(C)oc2C)cc1,0.402%,–
Oc1ccc(Br)cc1/C=N/Nc1ccccn1,–,1.64 µM (active)
CCc1nn(CC(=O)Nc2cccc(C)c2C)c(=O)c2cc3sccc3n12,-1.63%,–
CC[C@]1(C(=O)OC)[C@H]2C(=O)N(C)C(=O)[C@H]2[C@H]2CN(C)C(=NCc3ccccc3)N21,1.43%,–
Cc1ccc(CSc2ccc(S(=O)(=O)N3CCCCC3)cn2)cc1,-0.899%,–
CCOc1ccc(OCCSc2nc3ccccc3n2CC(=O)O)cc1,-13.1%,–
Cc1ccsc1C(C(=O)NC1CCCCC1)N(C(=O)Cc1cccs1)C1CC1 (stereo not drawn),–,20.6 µM (active)
C[C@H](NC(=O)c1ccccc1)C(=O)OCC(=O)c1c[nH]c2ccccc12,-21.6%,–
C/C(=N\NS(=O)(=O)c1cccc([N+](=O)[O-])c1)c1cc2ccccc2o1,1.15%,–
Cn1c(SCC(=O)c2ccccc2)ncc(C(=O)Nc2ccc(F)cc2)c1=O,-22.7%,–
Cc1n[nH]c(=O)c2c1nnn2Cc1ccc(F)cc1,-4.85%,–
CCCCn1c(N)c(N(CC)C(=O)c2ccccc2C(F)(F)F)c(=O)[nH]c1=O,3.08%,–
COC(=O)C1=C(NC(=O)C(C)(C)C)CCS1,-7.7%,–
C=CCNc1cnn(-c2ccc(C)cc2)c(=O)c1Cl,7.55%,–
CC(NC(=O)c1ccccc1)C(=O)Nc1ccccc1 (stereo not drawn),4.22%,–
CCOC(=O)c1ccc(NC(=O)CSc2ncccn2)cc1,-27.6%,–
O=C(NC(=S)N1CCCCC1c1cccnc1)c1ccccc1 (stereo not drawn),-6.28%,–
COc1ccc2nc(N3CCN(C(=O)c4ccc([N+](=O)[O-])o4)CC3)sc2c1,–,14.6 µM (active)
COc1ccc(-c2cc(C(=O)N(C)CC(=O)Nc3ccccc3Cl)c3ccccc3n2)cc1OC,–,20.6 µM (active)
CCOC(=O)N1CCN(c2c(NCCCN3CCCC(C)C3)c(=O)c2=O)CC1 (stereo not drawn),-0.394%,–
Cc1c(C(=O)Nc2cccc(-c3nnc4n3CCCCC4)c2)oc2ccccc12,–,14.6 µM (active)
Cc1ccc(OCCC(=O)OCC(=O)N2c3ccccc3NC(=O)C2(C)C)cc1,-23.7%,–
COCCN(C(=O)c1ccco1)c1nnc(-c2ccc(OC)cc2)s1,-8.51%,–
CC(=O)Nc1cccc(OCC(=O)/C=C2\N(C)c3ccccc3C2(C)C)c1,–,6.51 µM (active)

SMILES,"activity change, negative = growth inhibition",Potency
O=C(NCCCc1ccccc1)C1CCC(CNc2c(N3CCCCC3)c(=O)c2=O)CC1 (stereo not drawn),4.19%,–
Cc1ccc(NC(=S)NC(NC(=O)Cc2cccc3ccccc23)C(Cl)(Cl)Cl)cc1 (stereo not drawn),13.1%,–
CCCOc1ccc(F)cc1-c1cc(C(=O)Nc2ccc(F)c(Cl)c2)[nH]n1,–,14.6 µM (active)
Cc1cc(OCC(=O)NC2CCN(C)CC2)ccc1[N+](=O)[O-],-5.16%,–
COc1cc(C#Cc2ccc3cc(CCCO)oc(=O)c3c2)cc(OC)c1,–,0.651 µM (active)
NC(=O)c1ccccc1N=Cc1ccc2ccccc2c1,–,20.6 µM (active)
COc1ccc(Cl)cc1C(=O)OCC(=O)NCc1cccs1,-0.547%,–
CCOC(=O)c1ccc(NC2Nc3cc(C)nn3S2)cc1 (stereo not drawn),-0.261%,–
O=C(CC(n1cncn1)C(Cl)(Cl)Cl)c1ccc([N+](=O)[O-])cc1 (stereo not drawn),–,16.4 µM (active)
COc1ccc(N(CC(=O)Nc2cc(OC)cc(OC)c2)S(=O)(=O)c2c(C)n[nH]c2C)cc1,-29.6%,–
O=C(C1CC1)N1N=C(c2ccc(Br)cc2)CC1(O)C(F)(F)F (stereo not drawn),-23.5%,–
CCOC(=O)CSc1nnc(-c2cccc(Br)c2)o1,-10.6%,–
CCCCn1c(SCC(=O)N2CCCC2=O)nc2cc(S(N)(=O)=O)ccc21,-16%,–
CC(=O)NCC(=O)NC1CCCc2c1cnn2-c1ccccc1F (stereo not drawn),-4.57%,–
CCOc1ccc(N(CC)S(=O)(=O)N2CCCC(C(=O)NCc3ccc(SC)cc3)C2)cc1 (stereo not drawn),–,23.1 µM (active)
CCN(CC)CCNCC(=O)Nc1ccc(Oc2ccccc2)cc1,-18.7%,–
Cc1cnc(C)c(-c2cc(F)c3c(c2)CC(CNC(=O)c2cccc(Cn4cccn4)c2)O3)n1 (stereo not drawn),-5.96%,–
C/C(=N\NC(=O)CSc1nc2ccccc2c(=O)n1-c1ccccc1C)c1cccs1,–,23.1 µM (active)
O=C(C1CC(=O)N(c2ccc(Br)cc2)C1)N1CCCC1 (stereo not drawn),-5.65%,–
CN(C)CCN=c1cc(-c2ccccc2)oc2ccc(Cl)cc12,1.27%,–
CCCC12CN3CC(CCC)(CN(C1)C3c1c[nH]c3ccc(OC)cc13)C2=O (stereo not drawn),–,18.4 µM (active)
Nc1cc(=O)nc(SCc2ccccc2)n1Cc1ccco1,26.4%,–
O=S(=O)(c1cccc2nonc12)N1CCN(c2cccc(Cl)c2)CC1,-28.1%,–
NC(=O)C1CCN(C(=O)c2ccc(F)c(S(=O)(=O)N3CCOCC3)c2)CC1,8.19%,–
COc1ccc(S(=O)(=O)N2CCC(C(=O)NCc3ccco3)CC2)cc1C,-7.74%,–

SMILES,"activity change, negative = growth inhibition",Potency
O=C(c1ccccc1)c1cc(-c2ccccn2)c(N2CCOCC2)s1,-16.3%,–
C[C@H]1CN([C@@H](C)CO)C(=O)CCCn2cc(nn2)CO[C@@H]1CN(C)S(=O)(=O)c1cccs1,-15.7%,–
CC1(C(=O)NCc2ccco2)Cc2c(-c3ccc4c(c3)OCO4)ccnc2O1 (stereo not drawn),–,0.82 µM (active)
Cc1ccn2c(=O)nc(SCC(=O)NCc3ccc(F)cc3)nc2c1,-2.41%,–
Cc1ccc2nc(/C(C#N)=C\c3ccc(OC(=O)c4cccs4)cc3)[nH]c2c1,–,14.6 µM (active)
CC(=O)Nc1cccc(C(=O)OCC(=O)Nc2nnc(-c3ccccc3)o2)c1,-1.76%,–
Cc1nc2c(-c3ccccc3)c(C)[nH]n2c(=O)c1Cl,-0.299%,–
CC(C)C(NC(=O)c1c(F)cccc1F)C(=O)NCc1ccncc1 (stereo not drawn),-27.6%,–
N#Cc1ccccc1NC(=O)c1cccc(COc2ccc(Cl)cc2Cl)c1,-5.45%,–
CC(=O)Nc1nc(N(C)C)nc(N(C)C)n1,2.3%,–
CCOc1ccccc1CN1CCN(C2CCC2)CC1CCO (stereo not drawn),1.66%,–
Cc1ccc2nc(CN3CCN(S(=O)(=O)c4ccc(C)c(C)c4)CC3)oc2c1,-22.4%,–
Cc1cccc(N(CC(=O)N2CCCC2)S(C)(=O)=O)c1C,-0.939%,–
CC(C)CC(CCc1ccccc1)OS(N)(=O)=O (stereo not drawn),-10.9%,–
CCOc1ccc(NC(=O)c2ccc(NC(=O)C3CCCO3)cc2)cc1 (stereo not drawn),0.978%,–
NS(=O)(=O)c1cccc(NC(=O)COC(=O)/C=C/c2ccco2)c1,1.47%,–
Cc1c(Br)c([N+](=O)[O-])nn1C(C)C(=O)Nc1nccs1 (stereo not drawn),-29.9%,–
COc1ccccc1CN1CCN(Cc2cc(OC)c(OC)cc2OC)CC1,-3.91%,–
CCN(C(=O)Nc1cccc2ccccc12)c1ccccc1,–,23.1 µM (active)
CCOc1ccc(NC(=O)c2c(NC(=O)Cc3ccccc3)sc3c2CCC(C)C3)cc1 (stereo not drawn),–,16.4 µM (active)
O=C(O)c1cc2c(cc1NC(=O)c1c(F)cccc1Cl)OCCCO2,5.92%,–
Cc1cccc(C)c1-n1c(C)cc(/C=C2\C(=O)NN(c3ccccc3)C2=O)c1C,-17.4%,–
Cc1onc(NC(=O)c2ccc([N+](=O)[O-])o2)c1Br,-19.5%,–

# From PubChem BioAssay AID686979 (National Center for Advancing Translational Sciences (NCATS), 2013)
